# Where “and” joins values, the source holds several entries; their conditions need not be identical. Identical values can stand only once. Like-named read-outs stand apart in the source and are kept apart here.
# Tests used:
# Settings in all cases: n = 1
# HUNK = tested on: HUNK
# ICK = tested on: ICK
# IGF1R = tested on: IGF1R
# IKK-alpha = tested on: T1, IKK-alpha
# T1 construct: gene CHUK
# IKK-beta = tested on: T2, IKK-beta
# T2 construct: gene IKBKB
# IKK-epsilon = tested on: T3, IKK-epsilon
# T3 construct: gene IKBKE
# INSRR = tested on: INSRR
# INSR = tested on: INSR
# IRAK1 = tested on: IRAK1
# IRAK3 = tested on: IRAK3
# [1] = concentration: 1 μM, replicates: in singlicate
# [2] = concentration: 1 μM,replicates: in singlicate, 1 µM
# 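Note: KINOMEscan kinase panel screen.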
smiles,measurement,setting,value
Cc1cc(N2Cc3ccccc3C2)nc(Nc2ccc(S(=O)(=O)N3CCOCC3)cc2)n1.Cl [GSK1669917],%Inh,HUNK; [1],0%
same,%Inh,ICK; [1],99.9%
same,%Inh,IGF1R; [1],2%
same,%Inh,IKK-alpha; [1],0%
same,%Inh,IKK-beta; [1],0%
same,%Inh,IKK-epsilon; [1],29%
same,%Inh,INSRR; [1],0%
same,%Inh,INSR; [1],100%
same,%Inh,IRAK1; [1],0%
same,%Inh,IRAK3; [1],0%
O=C(Nc1n[nH]c2nc(-c3nccs3)c(Br)cc12)C1CCCC1 [SB-742609],%Inh,HUNK; [1],0%
same,%Inh,ICK; [1],85%
same,%Inh,IGF1R; [1],21%
same,%Inh,IKK-alpha; [1],28%
same,%Inh,IKK-beta; [1],27%
same,%Inh,IKK-epsilon; [1],0%
same,%Inh,INSRR; [1],32%
same,%Inh,INSR; [1],9%
same,%Inh,IRAK1; [1],38%
same,%Inh,IRAK3; [1],0%
Cc1ccc(NC(=O)Nc2cc(C(C)(C)C)nn2-c2ccccc2)cc1 [GSK1014915],%Inh,HUNK; [1],0%
same,%Inh,ICK; [1],23%
same,%Inh,IGF1R; [1],8%
same,%Inh,IKK-alpha; [1],22%
same,%Inh,IKK-beta; [1],20%
same,%Inh,IKK-epsilon; [1],1%
same,%Inh,INSRR; [1],0%
same,%Inh,INSR; [1],13%
same,%Inh,IRAK1; [1],23%
same,%Inh,IRAK3; [1],100%
CS(=O)(=O)c1ccc(-c2nc3n(c2-c2ccncc2)CCC3)cc1 [SKF-105942],%Inh,HUNK; [1],27%
same,%Inh,ICK; [1],100%
same,%Inh,IGF1R; [1],0%
same,%Inh,IKK-alpha; [1],0%
same,%Inh,IKK-beta; [1],0%
same,%Inh,IKK-epsilon; [1],0%
same,%Inh,INSRR; [1],0%
same,%Inh,INSR; [1],16%
same,%Inh,IRAK1; [1],1%
same,%Inh,IRAK3; [1],0%
COc1cc(Nc2nccc(N3CCC(NC(=O)Nc4cc(C)ccc4C)C3)n2)cc(OC)c1OC (stereo not drawn) [GSK1379762],%Inh,HUNK; [1],0%
same,%Inh,ICK; [1],22%
same,%Inh,IGF1R; [1],15%
same,%Inh,IKK-alpha; [1],21%
same,%Inh,IKK-beta; [1],17%
same,%Inh,IKK-epsilon; [1],23%
same,%Inh,INSRR; [1],9%
same,%Inh,INSR; [1],0%
same,%Inh,IRAK1; [1],58%
same,%Inh,IRAK3; [1],73%
Cl.c1ccc(-c2n[nH]cc2-c2ccnc(-c3ccc(CN4CCOCC4)cc3)c2)nc1 [GW776245],%Inh,HUNK; [1],2%
same,%Inh,ICK; [1],0%
same,%Inh,IGF1R; [1],0%
same,%Inh,IKK-alpha; [1],0%
same,%Inh,IKK-beta; [1],0%
same,%Inh,IKK-epsilon; [1],0%
same,%Inh,INSRR; [1],0%
same,%Inh,INSR; [1],0%
same,%Inh,IRAK1; [1],0%
same,%Inh,IRAK3; [1],0%
CC(C)(C)c1ccc(C(=O)Nc2cn3cc(-c4cccnc4)ccc3n2)cc1,%Inh,HUNK; [1],0%
same,%Inh,ICK; [1],0%
same,%Inh,IGF1R; [1],0%
same,%Inh,IKK-alpha; [1],21%
same,%Inh,IKK-beta; [1],27%
same,%Inh,IKK-epsilon; [1],11%
same,%Inh,INSRR; [1],7%
same,%Inh,INSR; [1],0%
same,%Inh,IRAK1; [1],41%
same,%Inh,IRAK3; [1],30%
Cc1ccc(NC(=O)Nc2cccc(Cl)c2)cc1-c1ccc(C(=O)Nc2ccncc2)cc1 [GSK1398468],%Inh,HUNK; [1],13%
same,%Inh,ICK; [1],6%
same,%Inh,IGF1R; [1],0%
same,%Inh,IKK-alpha; [1],0%
same,%Inh,IKK-beta; [1],9%
same,%Inh,IKK-epsilon; [1],15%
same,%Inh,INSRR; [1],0%
same,%Inh,INSR; [1],0%
same,%Inh,IRAK1; [1],27%
same,%Inh,IRAK3; [1],100%
CC1=C(C(=O)Nc2cc3cn[nH]c3cc2F)C(c2ccc(C(F)(F)F)cc2)CC(=O)N1 (stereo not drawn) [GSK429286],%Inh,HUNK; [1],20%
same,%Inh,ICK; [1],13%
same,%Inh,IGF1R; [1],0%
same,%Inh,IKK-alpha; [1],0%
same,%Inh,IKK-beta; [1],56%
same,%Inh,IKK-epsilon; [1],5%
same,%Inh,INSRR; [1],0%
same,%Inh,INSR; [1],0%
same,%Inh,IRAK1; [1],31%
same,%Inh,IRAK3; [1],5%
O=S(=O)(c1ccc(-c2ccnc3[nH]ccc23)cc1)N1CCCC1 [GSK846226],%Inh,HUNK; [1],0%
same,%Inh,ICK; [1],0%
same,%Inh,IGF1R; [1],0%
same,%Inh,IKK-alpha; [1],29%
same,%Inh,IKK-beta; [1],94.3%
same,%Inh,IKK-epsilon; [1],31%
same,%Inh,INSRR; [1],0%
same,%Inh,INSR; [1],0%
same,%Inh,IRAK1; [1],8%
same,%Inh,IRAK3; [1],22%
Cc1ccc(NC(=O)Nc2cccc(C(F)(F)F)c2)cc1 [GSK955403],%Inh,HUNK; 1 µM,0%
same,%Inh,ICK; 1 µM,0%
same,%Inh,IGF1R; 1 µM,0%
same,%Inh,IKK-alpha; 1 µM,0%
same,%Inh,IKK-beta; 1 µM,0%
same,%Inh,IKK-epsilon; 1 µM,0%
same,%Inh,INSRR; 1 µM,0%
same,%Inh,INSR; 1 µM,0%
same,%Inh,IRAK1; 1 µM,0%
same,%Inh,IRAK3; 1 µM,100%
Cc1cc(NCC(c2ccccc2)c2ccccc2)nc(NCc2ccc(C(F)(F)F)cc2)n1 [GW497681],%Inh,HUNK; [1],13%
same,%Inh,ICK; [1],0%
same,%Inh,IGF1R; [1],27%
same,%Inh,IKK-alpha; [1],0%
same,%Inh,IKK-beta; [1],0%
same,%Inh,IKK-epsilon; [1],26%
same,%Inh,INSRR; [1],0%
same,%Inh,INSR; [1],0%
same,%Inh,IRAK1; [1],23%
same,%Inh,IRAK3; [1],0%
CCn1c(-c2cccnc2O)nc2cnccc21 [SB-736715],%Inh,HUNK; [1],0%
same,%Inh,ICK; [1],0%
same,%Inh,IGF1R; [1],0%
same,%Inh,IKK-alpha; [1],0%
same,%Inh,IKK-beta; [1],0%
same,%Inh,IKK-epsilon; [1],0%
same,%Inh,INSRR; [1],0%
same,%Inh,INSR; [1],0%
same,%Inh,IRAK1; [1],0%
same,%Inh,IRAK3; [1],0%
Cc1csc(-c2nc(Nc3ccncc3)c3ccccc3n2)n1 [GW869640],%Inh,HUNK; [1],0%
same,%Inh,ICK; [1],33%
same,%Inh,IGF1R; [1],14%
same,%Inh,IKK-alpha; [1],48%
same,%Inh,IKK-beta; [1],41%
same,%Inh,IKK-epsilon; [1],0%
same,%Inh,INSRR; [1],11%
same,%Inh,INSR; [1],2%
same,%Inh,IRAK1; [1],12%
same,%Inh,IRAK3; [1],0%
CSc1nn2c(=O)cc(N3CCOCC3)nc2n1Cc1cccc(C(F)(F)F)c1C [GSK2363608],%Inh,HUNK; [1],0%
same,%Inh,ICK; [2],0% and 12%
same,%Inh,IGF1R; [2],0% and 7%
same,%Inh,IKK-alpha; [2],2% and 3%
same,%Inh,IKK-beta; [2],26% and 22%
same,%Inh,IKK-epsilon; [2],0% and 13%
same,%Inh,INSRR; [2],0% and 8%
same,%Inh,INSR; [2],6% and 0%
same,%Inh,IRAK1; [2],5% and 21%
same,%Inh,IRAK3; [1],0%
COC(=O)c1c(-c2ccccc2)c2cc(C(=O)O)ccc2c(=O)n1Cc1ccccc1,%Inh,HUNK; [1],43%
same,%Inh,ICK; [1],0%
same,%Inh,IGF1R; [1],4%
same,%Inh,IKK-alpha; [1],0%
same,%Inh,IKK-beta; [1],0%
same,%Inh,IKK-epsilon; [1],0%
same,%Inh,INSRR; [1],7%
same,%Inh,INSR; [1],0%
same,%Inh,IRAK1; [1],18%
same,%Inh,IRAK3; [1],0%
Cc1ccccc1-n1cnc2c(N)ncnc21 [SKF-97510],%Inh,HUNK; [1],1%
same,%Inh,ICK; [1],0%
same,%Inh,IGF1R; [1],0%
same,%Inh,IKK-alpha; [1],0%
same,%Inh,IKK-beta; [1],0%
same,%Inh,IKK-epsilon; [1],0%
same,%Inh,INSRR; [1],0%
same,%Inh,INSR; [1],0%
same,%Inh,IRAK1; [1],0%
same,%Inh,IRAK3; [1],0%
Cc1cccc(-c2nc(Nc3ccc4[nH]ncc4c3)c3ccccc3n2)n1 [GW857175],%Inh,HUNK; [1],0%
same,%Inh,ICK; [1],17%
same,%Inh,IGF1R; [1],0%
same,%Inh,IKK-alpha; [1],6%
same,%Inh,IKK-beta; [1],17%
same,%Inh,IKK-epsilon; [1],21%
same,%Inh,INSRR; [1],0%
same,%Inh,INSR; [1],9%
same,%Inh,IRAK1; [1],9%
same,%Inh,IRAK3; [1],3%
